The supplement of paper PMC10849652
The full data set covers some 8,800 targets. This sample favours those with a hit. About 0.5% of all pairs of compound and target were hits.

compound: CCCS(=O)(=O)Nc1ccc(F)c(C(=O)c2c[nH]c3ncc(Cl)cc23)c1F; assay: log2 fold change, soluble protein after heating vs DMSO (PISA); higher = thermal stabilisation; K562 lysate, 10 uM; active = over 0.2 and 3.5 SD of the protein, either way, in both replicates (recomputed)
Procedure, shortened: (§1)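 Following dounce homogenisation of K562 pellets in PBS pH 7.4 with 1 mM MgCl2, crude extract at 1 mg/mL protein was incubated for 30 min with 10 μM compound. Aliquots were then heated for 3 min over 48°C-58°C and pooled, NP-40 was added to 0.5% at 4°C, and soluble protein was recovered as the supernatant at 21,000xg for 90 min. Channel-sum-equalised TMTpro 16plex LC-MS/MS quantified this protein. Each value, from duplicates, is a log-two fold change in thermal stability relative to solvent controls.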

Chain of UniProt P04792 (P04792 whole entry, looked up): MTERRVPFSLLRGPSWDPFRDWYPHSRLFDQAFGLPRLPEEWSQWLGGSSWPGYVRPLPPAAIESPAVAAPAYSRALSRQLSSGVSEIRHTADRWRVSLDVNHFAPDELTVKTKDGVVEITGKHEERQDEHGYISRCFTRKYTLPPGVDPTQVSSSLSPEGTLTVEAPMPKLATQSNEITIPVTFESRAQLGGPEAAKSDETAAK
Chain of UniProt Q9Y5Q8 (Q9Y5Q8 whole entry, looked up): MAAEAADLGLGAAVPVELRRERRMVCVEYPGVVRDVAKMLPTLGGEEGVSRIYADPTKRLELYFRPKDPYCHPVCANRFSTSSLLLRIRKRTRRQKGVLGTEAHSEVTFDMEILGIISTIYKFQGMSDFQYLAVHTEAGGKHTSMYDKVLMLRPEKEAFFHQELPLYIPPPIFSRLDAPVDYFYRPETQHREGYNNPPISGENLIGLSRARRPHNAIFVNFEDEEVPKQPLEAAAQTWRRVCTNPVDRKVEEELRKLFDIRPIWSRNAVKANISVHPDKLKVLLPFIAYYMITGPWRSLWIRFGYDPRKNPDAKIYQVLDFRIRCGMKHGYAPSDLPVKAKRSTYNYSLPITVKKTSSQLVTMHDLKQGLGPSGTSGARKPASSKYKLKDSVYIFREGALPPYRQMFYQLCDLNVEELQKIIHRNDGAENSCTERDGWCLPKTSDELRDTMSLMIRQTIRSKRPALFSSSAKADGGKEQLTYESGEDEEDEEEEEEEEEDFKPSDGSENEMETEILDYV
Chain of UniProt Q8NEC7 (Q8NEC7 whole entry, looked up): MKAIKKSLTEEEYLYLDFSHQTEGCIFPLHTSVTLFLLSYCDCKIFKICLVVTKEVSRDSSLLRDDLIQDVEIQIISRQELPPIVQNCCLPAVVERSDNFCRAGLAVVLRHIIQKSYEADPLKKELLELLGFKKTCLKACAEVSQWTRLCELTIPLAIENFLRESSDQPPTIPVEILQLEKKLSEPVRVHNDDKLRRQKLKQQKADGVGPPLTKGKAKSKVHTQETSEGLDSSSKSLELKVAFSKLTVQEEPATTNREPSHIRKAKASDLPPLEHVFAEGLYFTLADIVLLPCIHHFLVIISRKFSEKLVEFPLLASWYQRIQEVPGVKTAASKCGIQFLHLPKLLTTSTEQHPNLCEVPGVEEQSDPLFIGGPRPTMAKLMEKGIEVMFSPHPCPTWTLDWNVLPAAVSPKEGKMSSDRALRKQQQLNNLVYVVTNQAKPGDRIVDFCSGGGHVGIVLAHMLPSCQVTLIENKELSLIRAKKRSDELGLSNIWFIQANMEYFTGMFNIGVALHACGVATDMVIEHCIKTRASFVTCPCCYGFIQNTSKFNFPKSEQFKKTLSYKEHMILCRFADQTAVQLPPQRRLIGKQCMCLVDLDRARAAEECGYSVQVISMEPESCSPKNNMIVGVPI
Chain of UniProt Q9ULR0 (Q9ULR0 whole entry, looked up): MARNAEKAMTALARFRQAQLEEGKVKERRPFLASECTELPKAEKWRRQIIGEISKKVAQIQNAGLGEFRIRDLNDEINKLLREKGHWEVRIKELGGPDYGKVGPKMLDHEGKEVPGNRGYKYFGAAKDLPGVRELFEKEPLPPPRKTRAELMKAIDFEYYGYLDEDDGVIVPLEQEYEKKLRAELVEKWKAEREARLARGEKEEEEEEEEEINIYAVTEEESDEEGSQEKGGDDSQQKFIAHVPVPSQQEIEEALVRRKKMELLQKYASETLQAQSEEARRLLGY
Chain of UniProt Q68E01 (Q68E01 whole entry, looked up): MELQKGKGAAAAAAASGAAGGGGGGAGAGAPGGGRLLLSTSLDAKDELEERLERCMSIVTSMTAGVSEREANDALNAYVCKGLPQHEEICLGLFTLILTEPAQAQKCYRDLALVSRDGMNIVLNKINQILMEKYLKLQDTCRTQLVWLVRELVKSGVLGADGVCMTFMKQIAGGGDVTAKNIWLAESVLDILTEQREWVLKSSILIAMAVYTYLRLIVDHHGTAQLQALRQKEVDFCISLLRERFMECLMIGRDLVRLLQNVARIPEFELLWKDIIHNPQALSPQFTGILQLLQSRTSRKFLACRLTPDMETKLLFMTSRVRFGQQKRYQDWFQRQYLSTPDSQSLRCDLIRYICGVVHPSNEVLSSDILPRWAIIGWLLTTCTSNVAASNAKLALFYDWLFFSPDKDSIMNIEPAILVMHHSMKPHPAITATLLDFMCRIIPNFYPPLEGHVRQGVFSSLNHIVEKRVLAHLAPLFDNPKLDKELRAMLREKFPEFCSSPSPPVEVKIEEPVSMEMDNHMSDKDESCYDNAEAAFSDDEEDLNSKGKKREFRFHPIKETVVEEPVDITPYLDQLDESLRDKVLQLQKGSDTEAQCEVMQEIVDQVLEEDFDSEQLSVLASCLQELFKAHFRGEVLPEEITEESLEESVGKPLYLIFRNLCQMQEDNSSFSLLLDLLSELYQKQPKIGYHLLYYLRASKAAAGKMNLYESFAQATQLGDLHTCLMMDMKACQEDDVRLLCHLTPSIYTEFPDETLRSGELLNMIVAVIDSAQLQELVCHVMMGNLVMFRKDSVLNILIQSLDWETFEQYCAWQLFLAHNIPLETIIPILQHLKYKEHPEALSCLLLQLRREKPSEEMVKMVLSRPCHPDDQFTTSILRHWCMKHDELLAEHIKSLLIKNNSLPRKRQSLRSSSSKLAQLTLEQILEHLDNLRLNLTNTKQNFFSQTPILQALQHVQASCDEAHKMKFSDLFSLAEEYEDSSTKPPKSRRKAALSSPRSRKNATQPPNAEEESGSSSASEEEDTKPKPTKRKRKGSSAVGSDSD
Chain of UniProt Q9UGL1 (Q9UGL1 whole entry, looked up): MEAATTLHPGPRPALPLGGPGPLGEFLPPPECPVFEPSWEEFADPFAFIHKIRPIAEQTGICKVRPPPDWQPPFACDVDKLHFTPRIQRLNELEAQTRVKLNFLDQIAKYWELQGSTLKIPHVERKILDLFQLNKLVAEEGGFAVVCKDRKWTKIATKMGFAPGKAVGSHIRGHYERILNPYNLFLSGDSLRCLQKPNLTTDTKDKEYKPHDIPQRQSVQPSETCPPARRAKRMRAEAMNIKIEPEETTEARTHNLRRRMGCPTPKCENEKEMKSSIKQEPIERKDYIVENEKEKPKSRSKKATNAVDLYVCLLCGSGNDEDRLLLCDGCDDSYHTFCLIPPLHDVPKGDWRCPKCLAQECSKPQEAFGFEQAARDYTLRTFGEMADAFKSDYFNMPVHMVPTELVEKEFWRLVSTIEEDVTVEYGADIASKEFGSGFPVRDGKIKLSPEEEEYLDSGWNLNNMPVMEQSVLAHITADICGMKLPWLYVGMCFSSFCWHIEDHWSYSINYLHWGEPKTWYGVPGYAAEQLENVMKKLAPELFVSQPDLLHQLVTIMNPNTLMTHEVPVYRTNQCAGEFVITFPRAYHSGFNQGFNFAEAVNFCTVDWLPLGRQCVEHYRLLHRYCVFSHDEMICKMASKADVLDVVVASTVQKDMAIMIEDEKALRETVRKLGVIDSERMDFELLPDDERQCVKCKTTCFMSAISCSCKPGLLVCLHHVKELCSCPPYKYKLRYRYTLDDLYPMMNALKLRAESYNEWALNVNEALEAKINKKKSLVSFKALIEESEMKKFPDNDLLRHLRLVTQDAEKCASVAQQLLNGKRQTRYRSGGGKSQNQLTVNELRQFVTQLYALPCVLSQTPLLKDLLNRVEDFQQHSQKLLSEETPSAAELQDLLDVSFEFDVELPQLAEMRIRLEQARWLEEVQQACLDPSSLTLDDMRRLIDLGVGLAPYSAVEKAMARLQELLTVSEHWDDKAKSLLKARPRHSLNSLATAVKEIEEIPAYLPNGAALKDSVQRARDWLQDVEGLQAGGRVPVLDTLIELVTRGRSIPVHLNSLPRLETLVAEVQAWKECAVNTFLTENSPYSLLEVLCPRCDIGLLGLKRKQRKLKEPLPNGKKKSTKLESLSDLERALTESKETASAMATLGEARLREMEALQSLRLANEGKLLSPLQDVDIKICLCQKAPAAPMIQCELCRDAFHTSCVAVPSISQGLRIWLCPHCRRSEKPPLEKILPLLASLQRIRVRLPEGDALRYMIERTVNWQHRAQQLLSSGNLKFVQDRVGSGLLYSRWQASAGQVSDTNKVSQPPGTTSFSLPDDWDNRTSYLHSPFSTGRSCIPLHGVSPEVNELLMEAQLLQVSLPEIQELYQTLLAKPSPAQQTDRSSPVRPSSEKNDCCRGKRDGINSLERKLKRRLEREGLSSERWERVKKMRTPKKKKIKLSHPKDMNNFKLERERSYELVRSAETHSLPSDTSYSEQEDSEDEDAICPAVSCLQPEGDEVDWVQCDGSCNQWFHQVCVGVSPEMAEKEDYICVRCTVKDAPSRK
Chain of UniProt Q9BUE6 (Q9BUE6 whole entry, looked up): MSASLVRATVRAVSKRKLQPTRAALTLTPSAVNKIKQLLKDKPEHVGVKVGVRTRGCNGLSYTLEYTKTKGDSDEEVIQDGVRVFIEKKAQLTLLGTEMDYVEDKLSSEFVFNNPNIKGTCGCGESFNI
Chain of UniProt Q9H6K1 (Q9H6K1 whole entry, looked up): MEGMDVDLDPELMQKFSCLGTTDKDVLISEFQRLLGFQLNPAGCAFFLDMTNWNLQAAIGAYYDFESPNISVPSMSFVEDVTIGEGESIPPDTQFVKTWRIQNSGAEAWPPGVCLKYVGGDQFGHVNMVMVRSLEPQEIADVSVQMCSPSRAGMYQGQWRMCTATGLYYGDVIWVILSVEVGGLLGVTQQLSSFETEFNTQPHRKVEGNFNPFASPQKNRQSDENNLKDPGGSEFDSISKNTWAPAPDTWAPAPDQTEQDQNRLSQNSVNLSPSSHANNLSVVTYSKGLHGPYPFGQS
Chain of UniProt Q03013 (Q03013 whole entry, looked up): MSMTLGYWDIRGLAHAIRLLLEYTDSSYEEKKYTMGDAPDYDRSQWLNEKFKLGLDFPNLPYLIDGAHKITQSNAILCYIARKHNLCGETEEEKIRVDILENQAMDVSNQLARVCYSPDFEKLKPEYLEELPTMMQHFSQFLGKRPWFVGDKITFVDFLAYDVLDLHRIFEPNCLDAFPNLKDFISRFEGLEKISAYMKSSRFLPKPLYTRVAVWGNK

log2 fold change, inactive:
HDAC3 (UniProt O15379) 0.026
GTF3C5 isoform 3 (UniProt Q9Y5Q8) 0.009
ISY1 isoform 1 (UniProt Q9ULR0) 0.034
HEATR6 (UniProt Q6AI08) 0.031
H4C1 (UniProt P62805) 0.087
ILRUN (UniProt Q9H6K1) 0.048
ISCA1 isoform 2 (UniProt Q9BUE6) -0.059
KDM5B isoform 2 (UniProt Q9UGL1) 0.073
INTS3 (UniProt Q68E01) 0.02
GSTCD (UniProt Q8NEC7) 0.057
HSPB1 (UniProt P04792) -0.003
INPPL1 (UniProt O15357) 0.01

compound: CCN(CCCOc1ccc2c(Nc3cc(CC(=O)Nc4cccc(F)c4)[nH]n3)ncnc2c1)CCOP(=O)(O)O [barasertib]; assay: as above
Procedure, shortened: as §1

log2 fold change, inactive:
GLYR1 (UniProt Q49A26) 0.162
HMGCS1 (UniProt Q01581) -0.038
GSTM4 (UniProt Q03013) -0.044
KARS1 (UniProt Q15046) 0.002
GTF2H4 (UniProt Q92759) 0.039
HAUS7 isoform 2 (UniProt Q99871) 0.002
GSE1 (UniProt Q14687) 0.011
INTS10 (UniProt Q9NVR2) 0.061
GMDS (UniProt O60547) 0.027
HDHD5 (UniProt Q9BXW7) -0.137
GLUD2 (UniProt P49448) -0.069
ILKAP (UniProt Q9H0C8) -0.04
HSPA14 (UniProt Q0VDF9) 0.001
GLUL (UniProt P15104) -0.026
GSK3A (UniProt P49840) -0.04
GRK6 isoform 2 (UniProt P43250) 0.042
GRK2 (UniProt P25098) -0.006
KDM5C (UniProt P41229) 0.096
ILK (UniProt Q13418) 0.059
HLTF (UniProt Q14527) 0.077
INTS7 (UniProt Q9NVH2) 0.335
ICAM2 (UniProt P13598) 0.018
HSP90AA4P (UniProt Q58FG1) 0.377
HMGB2 (UniProt P26583) -0.019
HDAC3 (UniProt O15379) -0.038
GTF3C5 isoform 3 (UniProt Q9Y5Q8) -0.011
ISY1 isoform 1 (UniProt Q9ULR0) 0.018
HEATR6 (UniProt Q6AI08) 0.109
H4C1 (UniProt P62805) 0.079
ILRUN (UniProt Q9H6K1) 0.06
ISCA1 isoform 2 (UniProt Q9BUE6) 0.028
KDM5B isoform 2 (UniProt Q9UGL1) 0.039
INTS3 (UniProt Q68E01) 0.05
GSTCD (UniProt Q8NEC7) -0.039
HSPB1 (UniProt P04792) 0.019
INPPL1 (UniProt O15357) 0.028

compound: CC[C@@H]1C(=O)N(C)c2cnc(Nc3ccc(C(=O)NC4CCN(C)CC4)cc3OC)nc2N1C1CCCC1; assay: as above
Procedure, shortened: as §1

log2 fold change, inactive:
GLYR1 (UniProt Q49A26) 0.045
HMGCS1 (UniProt Q01581) -0.003
GSTM4 (UniProt Q03013) 0.024
KARS1 (UniProt Q15046) -0.072
GTF2H4 (UniProt Q92759) -0.099
HAUS7 isoform 2 (UniProt Q99871) 0.005
GSE1 (UniProt Q14687) -0.015
INTS10 (UniProt Q9NVR2) -0.129
GMDS (UniProt O60547) -0.088
HDHD5 (UniProt Q9BXW7) -0.076
GLUD2 (UniProt P49448) 0.02
ILKAP (UniProt Q9H0C8) -0.048
HSPA14 (UniProt Q0VDF9) -0.026
GLUL (UniProt P15104) -0.028
GSK3A (UniProt P49840) -0.015
GRK6 isoform 2 (UniProt P43250) 0.11
GRK2 (UniProt P25098) -0.08
KDM5C (UniProt P41229) -0.031
ILK (UniProt Q13418) -0.03
HLTF (UniProt Q14527) -0.002
INTS7 (UniProt Q9NVH2) -0.073
ICAM2 (UniProt P13598) 0.03
HSP90AA4P (UniProt Q58FG1) 0.006
HMGB2 (UniProt P26583) 0.037
HDAC3 (UniProt O15379) -0.023
GTF3C5 isoform 3 (UniProt Q9Y5Q8) 0.006
ISY1 isoform 1 (UniProt Q9ULR0) 0.066
HEATR6 (UniProt Q6AI08) -0.076
H4C1 (UniProt P62805) -0.055
ILRUN (UniProt Q9H6K1) -0.001
ISCA1 isoform 2 (UniProt Q9BUE6) 0.042
KDM5B isoform 2 (UniProt Q9UGL1) 0.138
INTS3 (UniProt Q68E01) -0.029
GSTCD (UniProt Q8NEC7) -0.018
HSPB1 (UniProt P04792) 0.008
INPPL1 (UniProt O15357) -0.02
